Consider 36 compounds from PubChem BioAssay (Tox21).

Inconclusive results are not listed. A number with no mark means an inactive call. Activity calls are given as the source filed them. Unless noted, calls follow the shape of the full dose curve.
% is scaled to controls: 0 for no effect and ±100 for the full control effect; potency is read from the fitted curve at half-maximal effect.

The first test in a line: qHTS assay for small molecule agonists of the antioxidant response element (ARE) signaling pathway (AID 743202; active = well fitted activation curve with a large enough effect in the signal ratio in the repeat runs, not every such curve was filed as active; the % refers to the signal ratio). Particulars: HepG2 ARE-bla reporter, beta-lactamase FRET, 16 h; series mostly up to 73.3 µM; activation: at the top concentration. In short, it runs like this: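 Read-out: LiveBLAzer B/G FRET substrate fluorescence after 2 h at room temperature, following 16 h compound treatment at 37 C of HepG2 cells carrying an ARE-driven beta-lactamase reporter.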
(In qHTS, concentration-response curves come from the screen itself.)
Regarding `CC(C=O)Cc1ccc2c(c1)OCO2` (centres undefined), the “activation” value was -7.12%.
The same measure, in the same setting: the figure for `CC1=C(C(=O)O)N2C(=O)[C@@H](N)[C@H]2SC1` is -7.5% [at 34.3 µM]; for `O=C(CCN1CC1)OCC(CO)(COC(=O)CCN1CC1)COC(=O)CCN1CC1` it is 4.88%; for `CCNc1nc(NC(C)C)nc(OC)n1` it is -9.9%.
For the compound `NC1=NC(=O)C(c2ccccc2)O1` (centres undefined), the “activation” value was -9.6%.
As for `COP(=S)(OC)Oc1ccc(S(N)(=O)=O)cc1`, the “activation” value is -0.799%.
On the same count and under the same terms, the figure for `Fc1cc(Br)ccc1CBr` is 4.99%.
Consider `O=C1OC(CCN2CCCCC2)OC1(c1ccccc1)c1ccccc1` (centres undefined), for which the Potency was 23.7 µM (active).
Take `CC(C)(C)NCC(O)c1cc(Cl)c(N)c(Cl)c1` (centres undefined): the “activation” value was -13.5%.
As to `CCC(=O)C(CCN(C)C)(c1ccccc1)c1ccccc1`, the “activation” value is -2.2%.
On to `ClCCCN1CCN(c2cccc(Cl)c2)CC1`, for which the Potency was 6.68 µM (active).
Regarding `CCN(CC)CCOC(=O)C(C)(c1ccccc1)c1ccccc1`, the “activation” value was -6.42%.
Consider `CC(C(=O)c1ccccc1)N(C)C` (centres undefined), for which the “activation” value is 0.302%.

A short description of a further test: qHTS assay for small molecule agonists of the antioxidant response element (ARE) signaling pathway - cell viability counter screen (AID 743203). Also: nearly all actives have a fitted effect of over 55% in size. Particulars: ARE-bla HepG2 viability, CellTiter-Glo luminescence, 16 h; series mostly up to 73.3 µM; viability change, negative = cytotoxic: at the top concentration. In short, it runs like this: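 Compounds in DMSO were pinned onto ARE-bla HepG2 cells plated 5 hrs earlier at 2,000 cells/well. Sixteen hours later at 37C/5% CO2, CellTiter-Glo was added and luminescence measured after 30 min at room temperature.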
On to `CC(C=O)Cc1ccc2c(c1)OCO2` (centres undefined), for which the “viability change, negative = cytotoxic” value was 1.44%.
As for `c1ccc(N2CCNCC2)cc1`, the “viability change, negative = cytotoxic” value is -2.41%.
In the case of `C[C@]12CC[C@H]3[C@@H](CCC4=CC(=O)CC[C@@]43C)[C@@H]1CC[C@@H]2C(=O)O`, the “viability change, negative = cytotoxic” value is 1.13%.
Regarding `CC1CCC(=O)O1` (centres undefined), the “viability change, negative = cytotoxic” value was -11.9%.
On the same count and under the same terms, the figure for `CC1=C(C(=O)O)N2C(=O)[C@@H](N)[C@H]2SC1` is -1.29% [at 34.3 µM].
Regarding `COc1cccc2c1cc([N+](=O)[O-])c1c(C(=O)O)cc3c(c12)OCO3`, the Potency was 17.2 µM (active).
Regarding `O=C(CCN1CC1)OCC(CO)(COC(=O)CCN1CC1)COC(=O)CCN1CC1`, the “viability change, negative = cytotoxic” value was 1.3%.
For the compound `Fc1ccc(C2(Cn3cncn3)OC2c2ccccc2Cl)cc1` (centres undefined), the “viability change, negative = cytotoxic” value is -0.689%.
As for `CC(C(O)c1ccccc1)N(C)C/C=C/c1ccccc1` (centres undefined), the “viability change, negative = cytotoxic” value was -1.54%.
The same measure, in the same setting: for `CC1(C(=O)Nc2ccc(O)c(Cl)c2Cl)CCCCC1` the value was -3.04%.
In the case of `O=C1CN2CCOC2(c2ccccc2Cl)c2cc(Cl)ccc2N1` (centres undefined), the “viability change, negative = cytotoxic” value was 7.38%.
For `CCNc1nc(NC(C)C)nc(OC)n1`, the “viability change, negative = cytotoxic” value was -9.67%.
The same measure, in the same setting: the figure for `NC1=NC(=O)C(c2ccccc2)O1` (centres undefined) is 5.88%.
In the case of `CCOC(=O)C1(c2ccccc2)CCN(CCc2ccc(N)cc2)CC1`, the “viability change, negative = cytotoxic” value is -6.05%.
`CCOC(=O)C(c1c(O)c2ccccc2oc1=O)c1c(O)c2ccccc2oc1=O`: the “viability change, negative = cytotoxic” value was 1.25%.
For `CC1COC2(c3ccccc3Cl)c3cc(Cl)ccc3NC(=O)CN12` (centres undefined), the “viability change, negative = cytotoxic” value was 11.4%.
Turning to `COc1cccc(C(=O)NN(C(=O)c2cc(C)cc(C)c2)C(C)(C)C)c1C`, the “viability change, negative = cytotoxic” value is -12.3%.
With `O=S(=O)(O)C(F)(F)C(F)(F)C(F)(F)C(F)(F)C(F)(F)C(F)(F)F`, the “viability change, negative = cytotoxic” value is 0.0587%.
The same measure, in the same setting: for `CN1CCC(N(Cc2ccccc2)c2ccccc2)CC1` the value was -6.68%.
Regarding `Clc1ccccc1N1CCNCC1`, the “viability change, negative = cytotoxic” value was 1.72%.
As for `COP(=S)(OC)Oc1ccc(S(N)(=O)=O)cc1`, the “viability change, negative = cytotoxic” value was 9.24%.
`O=C(NCO)NCO`: the “viability change, negative = cytotoxic” value was 10.3% [at 94.8 µM].
Same read-out and setting: the figure for `CCCCC(=O)Cl` is 1.63% [at 94.8 µM]; for `Fc1cc(Br)ccc1CBr` it is -2.29%.
In the case of `O=C1OC(CCN2CCCCC2)OC1(c1ccccc1)c1ccccc1` (centres undefined), the “viability change, negative = cytotoxic” value is -2.04%.
`Nc1c(Br)cc([N+](=O)[O-])cc1[N+](=O)[O-]`: the “viability change, negative = cytotoxic” value is 7.79% [at 94.8 µM].
`CCC#N`: the “viability change, negative = cytotoxic” value was 0.558% [at 94.8 µM].
On the same count and under the same terms, for `O=[N+]([O-])c1cc(Cl)c(Cl)c(Cl)c1` the value was -11.1%.
For the compound `CCOP(=S)(Oc1cnc(C(C)(C)C)nc1)OC(C)C` (centres undefined), the “viability change, negative = cytotoxic” value was -0.536%.
Turning to `CC(C)(C)NCC(O)c1cc(Cl)c(N)c(Cl)c1` (centres undefined), the “viability change, negative = cytotoxic” value was 8.95%.
In the case of `CCC(=O)C(CCN(C)C)(c1ccccc1)c1ccccc1`, the “viability change, negative = cytotoxic” value is 6.15%.
In the case of `ClCCCN1CCN(c2cccc(Cl)c2)CC1`, the “viability change, negative = cytotoxic” value was -0.0745%.
On the same count and under the same terms, for `CN1C[C@@H](NS(=O)(=O)N(C)C)C[C@@H]2c3cccc4c3c(cn4C)C[C@H]21` the value was -0.97%; for `CCN(CC)CCOC(=O)C(C)(c1ccccc1)c1ccccc1`, 6.39%; for `CC(C(=O)c1ccccc1)N(C)C` (centres undefined), -4.8%.
With `COC(=O)COc1ccc(Cl)cc1Cl`, the “viability change, negative = cytotoxic” value is 7.68%.
